Assay [1] in a line: inhibitors of TNFa-induced NFkB p65 translocation, primary screen, imaging, HUVEC, MLSMR starter and 10KST1 sets (AID 438;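 active means inhibition above 20% together with a positive visual image hit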;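 further: compound added about 3h40 before a 20 min TNFalpha stimulation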;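 on inhibition: signal is the nuclear over cytoplasmic p65 intensity ratio per well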). The settings on record: HUVEC TNFa-induced p65 nuclear translocation; cell count: measured here: nuclei count (cytotoxicity indicator), at 2.08 µM; inhibition: at 2 µM, stronger effect = higher value, 0% TNFa-plus-vehicle, 100% no-TNFa wells.
The nature of assay [2]: endothelial E-selectin expression blockers – imaging, HUVEC, immunofluorescence, MLSMR starter and 10KST1 sets, primary screen (AID 487;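 active means visually confirmed hit in the image check and inhibition above 20%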;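 on inhibition: signal is fraction of cell area covered by stained E-selectin grains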;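 on nuclei count: 100% = median nuclei count of all wells on the same plate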). The settings on record: HUVEC TNFalpha-induced E-selectin immunofluorescence imaging, at 2 µM; inhibition: stronger effect = higher value; nuclei count: measured here: cell number, toxicity.
The nature of assay [3]: Primary imaging screen for DUSP6 inhibitors that restore phospho-Erk in transfected HeLa cells, chemical complementation (AID 609;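 active means compounds giving at least 50% inhibition in the cell-based MKP-3 phosphatase rescue imaging test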;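 on inhibition: phospho-Erk level distribution per well compared with pooled transfected vehicle control wells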). The note with it: HeLa MKP-3 transfected, phospho-Erk imaging KS statistic, at 10 µM, cells stimulated with TPA for 15 min.
Assay [4] has as its target Dual specificity protein phosphatase 6 (Homo sapiens) (UniProt Q16828). The assay is described as above. The settings on record: HeLa MKP-3 transfected, phospho-Erk imaging KS statistic; at 10 µM; stronger effect = higher value; cells stimulated with TPA for 15 min.
In assay [5] the target is Voltage-gated potassium channel subunit beta-2 (Rattus norvegicus) (UniProt P62483). The assay is described as follows: inhibitors of rat Kvbeta2 reductase activity – biochemical, NADPH fluorescence, primary screen (AID 622;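 active means fluorescence slope higher than the sample average by over 3 SD, cut at about -0.22 in these data, passing the limit was not always enough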;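 further: slope of raw intensity against log time taken from 70 to 1610 s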). The note with it: recombinant KvBeta, 4-cyanobenzaldehyde reduction, at 10 µM, stronger effect = higher value.
Sequence of Voltage-gated potassium channel subunit beta-2 (Rattus norvegicus) (P62483 whole entry, looked up): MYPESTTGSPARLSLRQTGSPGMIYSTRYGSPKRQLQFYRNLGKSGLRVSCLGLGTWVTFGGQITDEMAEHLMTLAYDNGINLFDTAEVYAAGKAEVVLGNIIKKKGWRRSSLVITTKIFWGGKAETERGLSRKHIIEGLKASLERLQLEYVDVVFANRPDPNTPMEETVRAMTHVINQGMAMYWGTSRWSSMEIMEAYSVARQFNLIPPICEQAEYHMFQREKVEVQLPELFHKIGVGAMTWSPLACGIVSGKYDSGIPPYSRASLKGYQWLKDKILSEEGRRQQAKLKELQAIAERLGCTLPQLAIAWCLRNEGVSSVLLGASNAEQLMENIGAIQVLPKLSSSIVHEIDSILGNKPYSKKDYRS
Assay [6] shares this target. In words: enhancers of rat Kvbeta2 NADPH turnover – biochemical, NADPH fluorescence, primary screen (AID 623;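 active means NADPH fluorescence slope more negative than the mean of all samples by about 3 SD, 99.7% confidence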;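 further: fluorescence intensity change per second fitted from 20 to 320 s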). The note with it: Recombinant KvBeta, NADPH fluorescence decrease slope, 10 min; at 10 µM; stronger effect = lower value.
Assay [7] concerns the target Alpha-2C adrenergic receptor (Homo sapiens) (UniProt P18825). In words: compounds altering alpha2C-coupled GIRK flux – cell-based, HEK293 alpha2C/GIRK1/2, thallium flux, primary screen (AID 624;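 active means fluorescence slope after compound addition differing from the mean of all screened samples at 99.7% confidence, in either direction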;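 further: slope of fluorescence ratio to pre-addition baseline per second over 15 to 24 s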). The settings on record: thallium flux BTC fluorescence, at 10 µM, actives lie on both sides.
A short description of assay [8]: inhibitors of larval lipid processing in zebrafish, primary screen, whole organism, PED6 fluorescence, gall bladder and intestine (AID 686;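 active means a full or partial loss of lipid-probe fluorescence in the fish gall bladder, intestine or both, judged by eye; inactive means no fluorescence loss, or compound toxic to the fish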;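 further: larvae 5 to 7 days old with five fish per well; signal comes from phospholipase A2 cleavage of quenched PED6 carried via bile; overnight exposure to compound and PED6 before scoring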). The settings on record: Zebrafish larvae PED6 lipid processing, fluorescence scoring; screened at 20 µM (by protocol).
The nature of assay [9]: loss of swimming-algae plug formation – whole organism, Chlamydomonas reinhardtii, WT vs cilia-less mutant, absorbance, 96-well, primary screen (AID 463189).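 Further: 0% = wild type cc124 cells in DMSO and 100% = ciliumless bld1 mutant cells.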 The settings on record: Chlamydomonas reinhardtii gravitaxis, OD600 absorbance, 2 days; at 10 µM; stronger effect = higher value.
Assay [10] in a line: blockers of RIG-like receptor reporter activation – cell-based, Sendai virus stimulus, luciferase, 10K MLSCN set, TLR/RLR signaling modifier project, primary screen (AID 602276;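 active means inhibition at or above 50% at 10 µM; inactive means inhibition below 50%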;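 further: firefly luciferase from ISG56 promoter only with Renilla not read in this screen; 0% = Sendai virus plus DMSO and 100% = medium plus DMSO without virus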). The note with it: HEK293 RL24 IRF3 luciferase reporter, at 10 µM, stronger effect = higher value. On the technique in general: Reporter assays use an easily measured gene product as a stand-in for the process of interest.

Assay [11] is described as follows: TLR3 IRF3 reporter activation blockers – cell-based, poly I:C stimulus, luciferase, 10K MLSCN set, primary screen (AID 602277;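 active means inhibition of the reporter signal at or above 50%; inactive means inhibition below 50%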). The note with it: HEK293-TLR3 RL24 IRF3 luciferase reporter, at 10 µM, stronger effect = higher value.
Assay [12] can be described thus: reduction of polyQ htt aggregates in cells – imaging, exon1htt(103Q)mCFP cells, high-content imaging, primary screen (AID 483;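 active means visual image review flags a hit and inhibition of aggregation exceeds 20%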;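 further: compound exposure lasted 3 days before fixation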;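 on nuclei count: percent of the per-plate median nuclei count of sample wells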). The note with it: exon1htt(103Q)mCFP cell line, aggregate imaging, at 2 µM; inhibition of aggregation: stronger effect = higher value; nuclei count: measured here: cell count, toxicity.
Assay [13] deals with Muscarinic acetylcholine receptor M4 (Homo sapiens) (UniProt P08173). The assay is described as follows: M4-linked GIRK flux change, two-sided – cell-based, HEK293 M4/GIRK, thallium flux, BTC-AM, M4 allosteric agonist project, primary screen (AID 625;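 active means fluorescence slope after compound addition differing from the mean of all tested samples at 99.7% confidence, mostly higher but some lower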;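 further: thallium influx through GIRK channels coupled to M4 in HEK293 cells with BTC-AM dye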). The note with it: at 10 µM, actives lie on both sides.
Sequence of Muscarinic acetylcholine receptor M4 (Homo sapiens) (P08173 whole entry, looked up): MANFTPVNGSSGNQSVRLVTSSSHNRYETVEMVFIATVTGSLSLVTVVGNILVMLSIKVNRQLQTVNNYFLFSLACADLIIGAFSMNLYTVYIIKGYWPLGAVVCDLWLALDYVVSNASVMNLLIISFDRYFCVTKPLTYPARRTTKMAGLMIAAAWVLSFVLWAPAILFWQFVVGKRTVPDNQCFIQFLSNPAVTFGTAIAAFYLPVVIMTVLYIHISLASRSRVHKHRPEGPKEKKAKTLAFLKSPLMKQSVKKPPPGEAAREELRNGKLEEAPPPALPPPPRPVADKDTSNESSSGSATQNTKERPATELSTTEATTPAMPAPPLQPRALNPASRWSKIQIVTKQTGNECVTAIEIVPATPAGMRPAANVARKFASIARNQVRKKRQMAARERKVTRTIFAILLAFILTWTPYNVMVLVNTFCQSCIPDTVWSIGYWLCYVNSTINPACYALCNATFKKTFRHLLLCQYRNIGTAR
Where [14] appears, read: measured here: cell density z-score.
Where [15] appears, read: measured here: nuclear c-Myc green intensity z-score.
Where [16] appears, read: measured here: nuclear pErk red intensity z-score, stronger effect = higher value.

Several values for one entry are separate records, joined by “and”; a condition that tells them apart may be missing. Equal values may be shown once. Activity calls are given as the source filed them.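 How the source made its calls, unless noted: active means inhibition at or above 50% relative to wild type and mutant plate controls; inactive means inhibition below 50%.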

Usually inhibition stands for the relative decrease from the control value, in per cent.

Sequence of Alpha-2C adrenergic receptor (Homo sapiens) (P18825 whole entry, looked up): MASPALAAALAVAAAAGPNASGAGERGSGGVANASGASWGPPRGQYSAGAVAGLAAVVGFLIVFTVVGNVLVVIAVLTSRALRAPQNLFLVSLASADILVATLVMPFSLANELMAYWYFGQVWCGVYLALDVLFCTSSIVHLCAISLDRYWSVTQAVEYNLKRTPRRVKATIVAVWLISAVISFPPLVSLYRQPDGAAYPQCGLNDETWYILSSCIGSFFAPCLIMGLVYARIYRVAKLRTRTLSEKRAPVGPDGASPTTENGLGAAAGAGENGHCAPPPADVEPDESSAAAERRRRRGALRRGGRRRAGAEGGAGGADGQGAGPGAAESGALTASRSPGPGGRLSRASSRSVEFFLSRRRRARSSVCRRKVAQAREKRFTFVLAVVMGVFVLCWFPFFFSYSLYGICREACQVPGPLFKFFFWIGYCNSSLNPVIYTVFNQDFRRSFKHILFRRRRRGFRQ
Sequence of Dual specificity protein phosphatase 6 (Homo sapiens) (Q16828 whole entry, looked up): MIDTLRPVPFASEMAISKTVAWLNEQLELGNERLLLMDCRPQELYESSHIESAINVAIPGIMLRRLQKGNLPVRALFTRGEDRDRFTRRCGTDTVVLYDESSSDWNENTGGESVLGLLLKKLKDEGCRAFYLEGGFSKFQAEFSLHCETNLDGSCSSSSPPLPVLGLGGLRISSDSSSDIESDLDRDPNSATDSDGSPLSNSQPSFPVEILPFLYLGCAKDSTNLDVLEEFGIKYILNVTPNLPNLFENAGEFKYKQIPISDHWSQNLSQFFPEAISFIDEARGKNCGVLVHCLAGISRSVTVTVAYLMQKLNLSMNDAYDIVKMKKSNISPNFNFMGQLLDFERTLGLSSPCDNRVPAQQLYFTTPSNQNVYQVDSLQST

As to `CCCC(=O)Nc1ccc(OCC(O)CNC(C)C)c(C(C)=O)c1` (stereo unspecified), in assay [1], the cell count is 693. Also, the inhibition in assay [1] was -4.7% (inactive); in [2], -70.6% (inactive); in assay [4], 11.3% (inactive); in assay [9], -6.41% (inactive); in assay [10], 8.12% (inactive); in assay [11], 27.1% (inactive). Further, the nuclei count in assay [2] was 120%. Further, the z-score is -1.73 in [3] (setting [14]), -0.994 in assay [3] (setting [15]) and 0.31 in [3] (setting [16]). The fluorescence slope in assay [5] is -0.492 (inactive). In addition, in assay [6], the NADPH fluorescence slope was 3e-05 (inactive). In addition, the slope in assay [7] is 0.00505 (inactive). Moreover, the outcome in assay [8] was inactive.
As to `CC(C)NCC(O)COc1cccc2[nH]ccc12` (stereo unspecified), the cell count in assay [1] was 631. In addition, the inhibition in [1] was -11.5% (inactive); in assay [2], -58% (inactive); in assay [4], 3.45% (inactive); in [9], -3.19% (inactive) and 0.043% (inactive); in assay [10], -0.334% (inactive); in assay [11] it was 29.8% (inactive). This molecule also yielded a nuclei count in assay [2] of 126%. Further, the figures for the z-score in [3] (setting [14]), in assay [3] (setting [15]) and in assay [3] (setting [16]) were 0.107, -0.142 and 0.346, respectively. Further, the fluorescence slope in [5] was -0.46 (inactive). The NADPH fluorescence slope in assay [6] is -4.4e-05 (inactive). Further, the slope in assay [7] is 0.00514 (inactive). Moreover, the outcome in assay [8] was inactive.
In the case of `COC(=O)C(NC(C)=O)(Nc1nc2ccc(S(C)(=O)=O)cc2s1)C(F)(F)F` (stereo unspecified), in assay [1], the cell count amounted to 473. The inhibition in assay [1] was -7.9% (inactive); in assay [2] it was -30.1% (inactive); in assay [4] it was 7.42% (inactive); in assay [9] it was -13% (inactive); in assay [10], -0.421% (inactive); in [11], 13.8% (inactive). Also, the inhibition of aggregation in assay [12] is 3.4% (inactive). Also, the nuclei count stood at 102% in [12] and 97.4% in [2]. The z-score in assay [3] (setting [14]) is -0.876; in assay [3] (setting [15]), 0.631; in assay [3] (setting [16]) it was 0.313. For the same molecule, the fluorescence slope is -0.51 (inactive) in [5] and 0.00507 (inactive) in assay [13]. Moreover, the NADPH fluorescence slope in assay [6] is -1e-05 (inactive). Besides, the molecule was classed as inactive in [8].
As to `Cc1cc(C)n(S(=O)(=O)Cc2ccccc2)n1`, the cell count in [1] is 495. Also, the inhibition in assay [1] is 0.8% (inactive); in assay [2], -49.2% (inactive); in [9], -10% (inactive); in assay [10], 15% (inactive); in [11] it was 14.8% (inactive). For the same molecule, the inhibition of aggregation in [12] is -5.2% (inactive). The nuclei count in [12] was determined as 100%; in assay [2] it was 105%. The fluorescence slope in assay [5] was -0.531 (inactive). In addition, the NADPH fluorescence slope in assay [6] is -1.7e-05 (inactive). In addition, the slope in assay [7] was 0.00447 (inactive). Besides, the molecule was classed as inactive in [8].
`O=c1cc(NCc2ccccc2)nc2n1CCCS2`: in assay [1], the cell count was 572. For the same molecule, the inhibition in assay [1] was -1.5% (inactive); in assay [4], -4.7% (inactive); in [9] it was 4.05% (inactive); in assay [10] it was -14.4% (inactive); in [11], -33.9% (inactive). Further, in [12], the inhibition of aggregation is -16.3% (inactive). In addition, the nuclei count in assay [12] amounted to 94.5%. For the same molecule, the z-score is -0.588 in assay [3] (setting [14]), -0.473 in assay [3] (setting [15]) and -1.35 in assay [3] (setting [16]). Moreover, the fluorescence slope in [5] is -0.506 (inactive). Moreover, the NADPH fluorescence slope in assay [6] is -0.000115 (inactive). Further, the slope in assay [7] is 0.00575 (inactive). Further, the call in assay [8] was inactive.
Consider `Clc1ccc2c(c1)C(N1CCNCC1)=Nc1ccccc1O2`, for which, in [1], the cell count came to 676. The inhibition in assay [1] was -0.2% (inactive); in assay [2], -61.7% (inactive); in assay [4], -7.45% (inactive); in assay [9], -13.2% (inactive) and 2.47% (inactive); in assay [10], 1.94% (inactive); in [11], 23.6% (inactive). For the same molecule, the inhibition of aggregation in assay [12] was 16.3% (inactive). Moreover, the nuclei count in assay [12] turned out to be 73.5%; in assay [2], 119%. The z-score in [3] (setting [14]) is -1.22; in assay [3] (setting [15]), -0.679; in assay [3] (setting [16]), 1.28. In addition, the fluorescence slope in assay [5] is -0.471 (inactive). Besides, the NADPH fluorescence slope in assay [6] is -7.1e-06 (inactive). Also, in assay [8], the outcome was “inactive; toxic”.
